In PubChem BioAssay AID1159580 (chemical genetic matrix, 2015):
Where “and” joins values, the source holds several entries; their conditions need not be identical. Equal entries are not always repeated. Among all 5,500 compounds or so, about 2,000 (36%) were called active. Roughly 18% stayed inconclusive and do not appear here. Cut-off read from the data, not from the text of the source: active = normalized growth mostly below about 0.91 (no sharp cut-off); inconclusive = no clear call, values can overlap the other calls; inactive = mostly above about 0.92. The list shows a part of the results.

Experiment: chemical genetic growth profiling, strain panel (AID 1159580);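 note: tested at 20 µM; growth read once vehicle control cultures reached saturation at 30 °C; 1 = growth at the plate median or of vehicle wells; lower values mean less growth of the strain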
Conditions: S. cerevisiae deletion strains, growth OD

Measured: normalized growth

CC1(C)C=Cc2cc3ccc(=O)oc3cc2O1
0.901 (inactive) and 0.867 (active): locus YJL095W, strain BCK1, stronger effect = lower value
inactive: locus YAL013W, strain DEP1, stronger effect = lower value 0.986 | locus YAL021C, strain ccr4, stronger effect = lower value 0.987 | locus YAL026C, strain drs2, stronger effect = lower value 0.963 | locus YAL030W, strain snc1, stronger effect = lower value 0.934 | locus YBL061C, strain skt5, stronger effect = lower value 0.972 | locus YBR021W, strain FUR4, stronger effect = lower value 0.95 | locus YBR171W, strain sec66, stronger effect = lower value 0.945 | locus YBR229C, strain ROT2, stronger effect = lower value 0.995 | locus YBR231C, strain swc5, stronger effect = lower value 0.958 | locus YBR279W, strain paf1, stronger effect = lower value 0.973 | locus YCL029C, strain bik1, stronger effect = lower value 0.967 | locus YCR088W, strain abp1, stronger effect = lower value 0.927 | locus YDL005C, strain med2, stronger effect = lower value 0.96 | locus YDL035C, strain GPR1, stronger effect = lower value 0.984 | locus YDL040C, strain nat1, stronger effect = lower value 0.962 | locus YDL074C, strain BRE1, stronger effect = lower value 0.919 | locus YDL101C, strain DUN1, stronger effect = lower value 0.987 | locus YDL134C, strain PPH21, stronger effect = lower value 0.947 | locus YDL185W, strain tfp1, stronger effect = lower value 0.975 | locus YDL192W, strain arf1, stronger effect = lower value 0.958 | locus YDR069C, strain doa4, stronger effect = lower value 0.958 | locus YDR101C, strain arx1, stronger effect = lower value 0.93 | locus YDR137W, strain rgp1, stronger effect = lower value 0.849 | locus YDR159W, strain sac3, stronger effect = lower value 0.959 | locus YDR162C, strain NBP2, stronger effect = lower value 0.976 | locus YDR195W, strain ref2 1.07 | locus YDR297W, strain sur2, stronger effect = lower value 0.965 | locus YDR318W, strain mcm21, stronger effect = lower value 0.935 | locus YDR334W, strain swr1, stronger effect = lower value 0.943 | locus YDR335W, strain msn5, stronger effect = lower value 0.919 | locus YDR388W, stronger effect = lower value 0.971 | locus YEL003W, strain gim4, stronger effect = lower value 0.951 | locus YEL037C, strain rad23, stronger effect = lower value 0.95 | locus YEL061C, strain CIN8 (second series), stronger effect = lower value 0.931 | locus YEL061C, strain CIN8, stronger effect = lower value 0.993 | locus YER016W, strain bim1, stronger effect = lower value 0.965 | locus YER110C, stronger effect = lower value 0.96 | locus YER111C, strain swi4, stronger effect = lower value 0.958 | locus YER155C, strain BEM2, stronger effect = lower value 0.973 | locus YER167W, strain BCK2, stronger effect = lower value 0.952 | locus YFR010W, strain ubp6, stronger effect = lower value 0.951 | locus YGL078C, strain dbp3, stronger effect = lower value 0.968 | locus YGL167C, strain pmr1, stronger effect = lower value 0.953 | locus YGL173C, strain kem1, stronger effect = lower value 0.949 | locus YGL227W, strain vid30, stronger effect = lower value 0.934 | locus YGL248W, strain PDE1, stronger effect = lower value 0.941 | locus YGL253W, strain hxk2, stronger effect = lower value 0.971 | locus YGR078C, strain PAC10, stronger effect = lower value 0.944 | locus YGR135W, strain pre9, stronger effect = lower value 0.907 | locus YGR252W, strain gcn5, stronger effect = lower value 0.818 | locus YHR013C, strain ard1, stronger effect = lower value 0.865 | locus YHR027C, strain rpn1, stronger effect = lower value 0.953 | locus YHR079C, strain IRE1 (second series), stronger effect = lower value 0.962 | locus YHR094C, strain hxt1, stronger effect = lower value 0.964 | locus YHR129C, strain ARP1, stronger effect = lower value 0.978 | locus YHR200W, strain rpn10, stronger effect = lower value 0.954 | locus YIL066C, strain RNR3, stronger effect = lower value 0.993 | locus YIL073C, strain SPO22, stronger effect = lower value 0.908 | locus YIL125W, strain kgd1, stronger effect = lower value 0.935 | locus YIR030C, strain dcg1, stronger effect = lower value 0.962 | locus YJL092W, strain hpr5, stronger effect = lower value 0.921 | locus YJL095W, strain BCK1 (second series), stronger effect = lower value 0.96 | locus YJL115W, strain asf1, stronger effect = lower value 0.921 | locus YJL134W, strain LCB3, stronger effect = lower value 0.991 | locus YJL154C, strain vps35, stronger effect = lower value 0.933 | locus YJL168C, strain set2, stronger effect = lower value 0.976 | locus YJL187C, strain SWE1 (second series), stronger effect = lower value 0.959 | locus YJL187C, strain SWE1, stronger effect = lower value 0.968 | locus YJR043C, strain POL32, stronger effect = lower value 0.972
active: locus YBR009C, strain hhf1, stronger effect = lower value 0.875 | locus YBR023C, strain chs3, stronger effect = lower value 0.912 | locus YCL011C, strain gbp2, stronger effect = lower value 0.865 | locus YCL016C, strain dcc1, stronger effect = lower value 0.891 | locus YCL069W, strain vba3, stronger effect = lower value 0.915 | locus YDR001C, strain nth1, stronger effect = lower value 0.906 | locus YDR392W, strain spt3, stronger effect = lower value 0.58 | locus YDR502C, strain sam2, stronger effect = lower value 0.914 | locus YER015W, strain faa2, stronger effect = lower value 0.919 | locus YER155C, strain BEM2 (second series), stronger effect = lower value 0.565 | locus YGL086W, strain mad1, stronger effect = lower value 0.916 | locus YGL240W, strain doc1, stronger effect = lower value 0.863 | locus YHR079C, strain IRE1, stronger effect = lower value 0.818 | locus YHR142W, strain chs7, stronger effect = lower value 0.834 | locus YJL129C, strain trk1, stronger effect = lower value 0.778 | locus YJL164C, strain tpk1, stronger effect = lower value 0.9 | locus YJL166W, strain qcr8, stronger effect = lower value 0.896
0.984 (inactive) and 0.846 (active): locus YHR030C, strain SLT2, stronger effect = lower value
